High-throughput results deposited in PubChem by National Center for Advancing Translational Sciences (NCATS).
AmpC detergent – qHTS Inhibitors of AmpC Beta-Lactamase (assay with detergent). AID 485294, 2010. AmpC hydrolysis of nitrocefin, absorbance 480 nm, 0.01% Triton. Potency, µM (series often up to 114 µM), without a hit: at the highest dose activity change, negative = inhibition, actives largely listed as inhibitors. actives 0.041% (n = 370,000). P00811;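 further: 0% = no-compound wells and -100% = no-enzyme wells; nearly all actives have a fitted effect of over 25% in size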
Target sequence (P00811 whole entry, looked up): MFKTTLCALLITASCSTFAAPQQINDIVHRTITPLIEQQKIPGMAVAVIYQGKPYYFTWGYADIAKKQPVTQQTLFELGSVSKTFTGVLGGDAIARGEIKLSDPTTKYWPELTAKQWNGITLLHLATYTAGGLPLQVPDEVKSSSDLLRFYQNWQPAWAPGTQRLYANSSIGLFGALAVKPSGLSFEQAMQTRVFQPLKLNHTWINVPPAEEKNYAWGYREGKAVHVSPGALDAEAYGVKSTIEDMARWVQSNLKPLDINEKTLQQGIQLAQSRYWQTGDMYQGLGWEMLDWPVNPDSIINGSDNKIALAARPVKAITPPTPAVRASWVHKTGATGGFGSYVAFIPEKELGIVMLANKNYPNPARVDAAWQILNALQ
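20 mM phosphate pH 7.0 + 0.01% (detergent screen) or 0.0001% Triton X-100; 5.3 nM AmpC reagent; cpd preinc 15 min RT; nitrocefin (800 uM stock) to start; A480 q20 s × 4 min; Activity was normalised to no-enzyme and no-compound control wells.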
HCV inh – qHTS Assay for Inhibitors of Hepatitis C Virus (HCV). AID 651820, 2012. Potency, µM (highest dose often 41.8 µM), inactives show top-dose activity change, negative = inhibition, usual class: inhibitors. Huh7.5.1 HCVcc-Cre infection, luciferase reporter, 44 h. actives 3.4% (n = 340,000)
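Antiviral activity was scored by luciferase reporter output from cells infected with HCVcc-Cre (~0.5 moi) in presence of compound, 44 h infection period, cells seeded 1,000/well 4 h prior.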
Pf growth 48h – Primary qHTS for delayed death inhibitors of the malarial parasite plastid, 48 hour incubation | AID 504832, 2011 | Potency, µM (series often up to 28.7 µM), inactives show top-dose activity change, negative = inhibition, actives largely listed as inhibitors | P. falciparum luciferase growth in erythrocytes, 48 h | actives 5.9% (n = 310,000)
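Read-out is firefly luciferase luminescence from an integrated reporter in P. falciparum, so falling signal marks reduced parasite growth. Infected erythrocytes were at 2% hematocrit and 0.1% parasitemia (final) in Albumax-supplemented RPMI 1640.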
Pf growth 96h – Primary qHTS for delayed death inhibitors of the malarial parasite plastid, 96 hour incubation. P. falciparum luciferase reporter growth, 96 h. Potency, µM (titrated, usually from 28.7 µM), for the others: top-dose activity change, negative = inhibition, actives largely listed as inhibitors. actives 6.9% (n = 320,000)
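Cell-based qHTS: luciferase-tagged P. falciparum in erythrocytes (2% hematocrit, 0.05% parasitemia final) incubated with compounds for 96 hours, 37 C, 5% CO2; luciferase detection reagent then added and luminescence measured.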
AmpC inh no detg – qHTS Inhibitors of AmpC Beta-Lactamase (assay without detergent) | actives 0.52% (n = 330,000) | Potency, µM (highest dose often 57.1 µM), for the others: at the highest dose activity change, negative = inhibition, most hits filed as inhibitors | AmpC nitrocefin hydrolysis, absorbance 480 nm, 0.0001% Triton | AID 485341, 2010;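 further: plate controls were no compound for no effect and no enzyme for full effect; nearly all actives have a fitted effect of over 20% in size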
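AmpC (5.3 nM in the dispensed reagent) in 20 mM phosphate pH 7.0 with 0.01% (detergent screen) or 0.0001% Triton X-100 was preincubated with compounds for 15 min at room temperature. Nitrocefin was then added from an 800 uM solution, and hydrolysis was followed at 480 nm.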
AMA1-RON2 inh – qHTS for Inhibitors of AMA1-RON; Towards Development of Antimalarial Drug Lead: Primary Screen | Plasmodium falciparum AMA1 (3D7) - RON2 peptide interaction | AlphaScreen AMA1-biotinylated RON2 peptide binding | Potency, µM (highest dose often 58.2 µM), for inactives: at the top dose activity change, negative = inhibition, usual class: inhibitors | actives 0.2% (n = 360,000) | AID 720542, 2013;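 further: 0% = vehicle wells and -100% = peptide control; nearly all actives have a fitted effect of over 45% in size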
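AMA1 (3D7) with his tag at 25 nM final met compounds first, then biotinylated RON2 peptide at 25 nM; detection used donor plus acceptor beads, 10 µg/mL apiece, read by AlphaScreen after 30 min at room temperature.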
Numbers without * were called inactive; ? = inconclusive; nt = not tested or not shown; [ ] = another dose, or the depositor's remark. An excerpt weighted towards active compounds, which were near 11% of everything screened. The call rests on the fitted dose curve; in most records, active means well fitted curve in the direction sought with a large enough effect; inconclusive means small, poorly fitted or top-dose-only effect, or another doubt; inactive means no such curve, though single readings can be large; an effect the other way counts as inactive or inconclusive. Unless noted, on the % scale 0 is the no-effect control and ±100 the full control effect; potency means the concentration at half of the fitted maximal effect.

SMILES	AmpC detergent	HCV inh	Pf growth 48h	Pf growth 96h	AmpC inh no detg	AMA1-RON2 inh
Cc1ccc(CNC(=O)c2cn(C)c3ccc(S(=O)(=O)N4CCC(C)CC4)cc3c2=O)cc1	-1%	nt	nt	nt	nt	nt
O=c1oc2ccccc2cc1-c1nc(-c2cccs2)no1	5%	nt	nt	nt	nt	nt
O=C(NCc1n[nH]c(=S)n1-c1ccc([N+](=O)[O-])cc1)c1ccc(S(=O)(=O)N2CCOCC2)cc1	5%	26%	6%	6.6µM*	-12%	10%
CCCC(=O)N(Cc1cc(=O)[nH]c2ccccc12)c1cccc(C)c1	2%	7%	12µM*	8.3µM*	-2%	-4%
Cc1ccc(-c2nc(CCNC(=O)C(=O)Nc3ccc(F)cc3F)cs2)cc1	1%	nt	nt	nt	nt	nt
Cc1ccc(C(=O)NC2CC3CCCC(C2)N3C(=S)NCc2ccco2)cc1 (stereo unspecified)	1%	-8%	10µM*	33%	23%	-1%
CN(C(=O)COC(=O)c1ccc(C(C)(C)C)cc1)C1CCS(=O)(=O)C1 (stereo unspecified)	-15%	20%	?	-1%	-12%	5%
CCOc1ccc(NC(=O)CSc2nnnn2C2CC2)cc1S(=O)(=O)N1CCCC1	-22%	-19%	?	15µM*	-16%	-2%
CCOC(=O)c1noc2nc(C)n(CC(=O)Nc3ccc(Br)cc3C)c(=O)c12	1%	nt	nt	nt	nt	nt
Nc1cc(-c2ccc(Br)cc2)[nH]n1	?	10%	56%	1.9µM*	-33%	-10%
Cc1cc(C)cc(OCCOCCn2c(-c3ccc(Cl)cc3)nc3ccccc3c2=O)c1	17%	nt	nt	nt	nt	nt
COc1ccc(NC(=O)CCS(=O)(=O)c2nc(-c3ccc4c(c3)OCO4)cc(C(F)(F)F)n2)cc1	7%	nt	nt	nt	nt	nt
COC(=O)c1cccc(C23CC4(C2)[C@H](CN(Cc2ccc(C(F)(F)F)cc2)[C@@H]4c2ccccc2)C3c2ccc(C(F)(F)F)cc2)c1 (stereo partly specified)	2%	1%[8.37 µM]	10µM*	?	-21%	3%
CCCCCCC(=O)Oc1ccc(N2C(=O)CCC2=O)cc1	-2%	8%	0%	?	?	11%
O=C(Cn1cc(S(=O)(=O)c2ccccc2)c(=O)c2cc3c(cc21)OCO3)Nc1ccc(Cl)cc1	-8%	nt	nt	nt	nt	nt
O=C(NCCn1cccn1)C1CCC(=O)N(CCc2ccccc2)C1 (stereo unspecified)	7%	16%	6%	13µM*	-6%	1%
CC(=O)c1cnc(Nc2nc(C)c3cc(C)c(C)cc3n2)nc1C	0%	-4%	2%	13µM*	-10%	20%
CCc1ccc(-n2nnc(-c3nc(-c4cccs4)no3)c2N)cc1	13%	nt	nt	nt	nt	nt
COc1ccc(OC)c(NC(=O)c2sc3ncnc(N4CCN(c5ccccn5)CC4)c3c2C)c1	2%	?	8.3µM*	?	-19%	5%
Cc1ccc(S(=O)(=O)Nc2nc(-c3ccccc3)cs2)cc1	-15%	3%	-1%	0%	-35%	-11%
Cc1ccc2nc(N(CCCN(C)C)C(=O)c3ccc(Br)s3)sc2c1	5%	10µM*	?	?	247%	-4%
O=C(Cc1cccs1)NCCSc1c(-c2ccc(Cl)cc2)[nH]c2ccccc12	?	13µM*	?	?	-14%	-6%
O=C(NCCc1ccc(Cl)cc1)C1CC(=O)N(CCc2ccccc2)C1 (stereo unspecified)	-4%	-2%	18%	4.1µM*	56%	-7%
O=C(CSc1nc(-c2ccc(F)cc2)[nH]c1-c1ccccc1)NCC1CCCO1 (stereo unspecified)	-1%	nt	nt	nt	nt	nt
CCCCCCN(C(=O)CCCCCN1C(=O)NC(c2ccc(-c3ccccc3)cc2)C(C(=O)OCc2ccccc2)=C1C)C(C)C(=O)NCCCC (stereo unspecified)	-14%	-6%[8.37 µM]	?	4.7µM*	-17%	nt
CC(C)(C)C1CCc2c(sc(NC(=O)C3c4ccccc4Oc4ccccc43)c2C(N)=O)C1 (stereo unspecified)	25%	nt	nt	nt	nt	nt
